Cruzain noTriton = inhibitors of Trypanosoma cruzi cruzain without detergent; P25779; purified cruzain, Z-FR-AMC fluorescence, no detergent; Potency, µM, actives largely listed as inhibitors; 200,000 compounds, 2.3% hits; also: nearly all actives have a fitted effect of over 40% in size
Target sequence (P25779 123-467 limits assumed): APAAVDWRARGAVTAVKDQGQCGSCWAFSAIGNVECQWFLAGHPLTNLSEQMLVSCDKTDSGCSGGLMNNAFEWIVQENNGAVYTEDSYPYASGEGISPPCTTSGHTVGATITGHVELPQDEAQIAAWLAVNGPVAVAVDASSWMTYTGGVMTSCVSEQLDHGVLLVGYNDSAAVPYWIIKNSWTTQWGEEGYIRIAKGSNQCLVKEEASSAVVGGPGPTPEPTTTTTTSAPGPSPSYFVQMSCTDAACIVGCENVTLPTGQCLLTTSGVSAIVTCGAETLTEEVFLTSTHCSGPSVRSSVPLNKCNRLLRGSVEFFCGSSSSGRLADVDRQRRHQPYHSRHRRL
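Detergent-free condition (0.00005% Triton X-100) in acetate buffer pH 5.5 with DTT. 1.5 nM enzyme and compound were pre-mixed 15 min, then 2 uM Z-FR-AMC substrate added; reaction progress from fluorescence change between first and third reads (60 s).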
Cruzain inh Det = cruzain (T. cruzi) inhibition with detergent | AID 1478 | Potency, µM, hits mostly inhibitors | 200,000 compounds, 0.43% hits | P25779 | purified cruzain, Z-FR-AMC fluorescence, 0.01% Triton; also: nearly all actives have a fitted effect of over 40% in size
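15 min RT preincubation of 1.5 nM cruzain with compound, then 2 uM Z-FR-AMC added; kinetic AMC fluorescence, 60 s delta. Triton X-100 0.01%, pH 5.5.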
Of the large screens only hits and unclear results are named; the others gave an inactive call. This is a sample that favours compounds with a hit; in the whole collection about 2.4% have one here. Calls follow the shape of the dose curve; as a rule, active = well fitted curve in the direction sought with a large enough effect; inconclusive = small, poorly fitted or top-dose-only effect, or another doubt; inactive = no such curve, though single readings can be large; an effect the other way counts as inactive or inconclusive.

COc1ccc([N+](=O)[O-])cc1N	none
Cc1sc2ncnc(SCc3ccco3)c2c1C	none
COc1ccc(-n2c(=S)[nH]c3cc(C(=O)Nc4ccc(OC)c(OC)c4)ccc3c2=O)cc1	none
CNC/C(Cl)=N/S(=O)(=O)c1ccc(C)cc1	none
COc1ccc2[nH]c3c(c2c1)CCN=C3C	Cruzain noTriton 12.6µM
COc1cc2c(C#N)c(N3CCc4ccccc4C3)nc(N)c2c(N)n1	Cruzain noTriton 13µM
O=C(Nc1ccc(-c2nc3ccccc3o2)c(O)c1)c1cc(Cl)ccc1Cl	none
Cc1ccc(-c2nnn3c2nc(NCC(C)c2ccccc2)c2ccccc23)cc1 (stereo not given)	Cruzain noTriton 5µM
Cc1ccc(OCC(=O)Nc2ccc(S(=O)(=O)N(Cc3ccccc3)c3ccccc3)cc2)cc1	Cruzain noTriton 7.9µM
Cc1cc(/C=C2/C(=N)N3C(c4ccccc4)=CSC3=NC2=O)c(C)n1-c1ccccc1	Cruzain noTriton 4µM
Cc1cc(NC(=O)CS(=O)(=O)c2cn(Cc3ccccc3Cl)c3ccccc23)no1	Cruzain noTriton 25µM
Cc1ccc2nc(-c3ccc(NC(=O)COC(=O)c4cncc(Br)c4)cc3)sc2c1	Cruzain noTriton 6.3µM
CCCn1c(=O)sc2cc(NC(=O)c3ccccc3Cl)ccc21	none
COc1ccc(NC(=O)c2ccc3c(c2)CCN3S(=O)(=O)c2ccc(C)cc2)cc1Cl	Cruzain noTriton 7.9µM
O=C(NC(=S)Nc1ccccc1N1CCOCC1)c1sc2ccccc2c1Cl	Cruzain noTriton 10µM
N#Cc1cc2c(=O)n3ccccc3nc2n(CCN2CCOCC2)c1=O	none
COc1cc(NC(=O)CCc2c(C)nc3c(-c4ccc(F)cc4)c(C)nn3c2C)cc(OC)c1OC	none
CC1=C(C(=O)Nc2cccc(C(F)(F)F)c2)C(c2ccccn2)n2ncnc2N1 (stereo not given)	none
O=C(Cc1ccc(Cl)cc1)Nc1ccc2oc(-c3ccccc3F)nc2c1	Cruzain noTriton 7.94µM
CCCCOCCCNc1ncnc2c1[nH]c1ccccc12	Cruzain inh Det inconclusive
COC(=O)[C@H](COC(C)(C)C)NC(=O)O[C@@H]1C(=O)c2cc(OC)ccc2O[C@H]1c1cccc(OC)c1	none
Cc1cc([N+](=O)[O-])cc(C)c1OCC(=O)N/N=C/c1ccc(OC(=O)c2ccccc2)cc1	Cruzain noTriton 13µM
CCc1ccc(OCC(=O)NC(=S)Nc2ccc(C)cc2C)c(Br)c1	Cruzain noTriton 12.6µM
COc1cccc([C@@H]2Oc3ccc(OC)cc3C(=O)[C@H]2OC(=O)NCCOc2ccccc2)c1	none
Cc1ccc(Sc2ccc(N3CCCC(C(=O)Nc4ccc(Br)cc4)C3)nn2)cc1 (stereo not given)	Cruzain noTriton inconclusive
COc1ccc(S(=O)(=O)Nc2nc3ccccc3nc2Nc2ccc3c(c2)OCO3)cc1	Cruzain noTriton inconclusive
O=S(=O)(c1ccccc1)c1nc(-c2ccco2)oc1SCc1ccc(F)cc1	none
Cc1ccc(-n2nc(C)c3c(C(=O)NCCc4ccccc4)cc(C)nc32)cc1	none
C[C@H](N)c1nnc(SCC(=O)N(C)C)o1	none
N#C[C@@H](N=Nc1ccccc1C(=O)O)C(N)=O	none
O=C(Nc1nc2ccccc2s1)c1cc(-c2ccccc2)nn1-c1ccccc1	Cruzain noTriton 10µM
Cn1c(C(=O)Nc2ccc3c(c2)OCO3)cc2sccc21	Cruzain noTriton 25.1µM
COc1ccccc1CC(=N)N1C[C@@H]2C(=O)CCC(c3ccccc3)(c3ccccc3)[C@@H]2C1	none
Nc1c(C(=O)NCC2CCCO2)sc2nc3c(c(-c4ccco4)c12)CC/C3=C\c1ccco1 (stereo not given)	Cruzain inh Det 28.2µM
O=C(NCCCc1nc2ccccc2n1Cc1ccccc1)C1CCCCC1	none
O=C1OCCN1C(=O)[C@H]1[C@H](c2ccc([N+](=O)[O-])cc2)C(c2cccc(Cl)c2)=NN1c1ccccc1	Cruzain noTriton 11.2µM
CCc1c(C)sc(NC(=O)CCc2ccc(OC)cc2)c1C(N)=O	none
N#CC1=C(N)n2c(s/c(=C\c3cccs3)c2=O)=C(C#N)C1c1cccs1 (stereo not given)	Cruzain noTriton 25.1µM
COc1ccc(-c2ccc(CCC(=O)O)n2CC(=O)Nc2cccc(Cl)c2C)cc1	none
Cc1nnc(SCC(=O)Nc2nc(-c3ccccc3)cs2)n1N	none
COc1ccc(NC(=O)Cn2ccn(-c3ccc(C)c(C)c3)c(=O)c2=O)cc1Cl	Cruzain noTriton inconclusive
Cc1cccc(C2=NN(c3ccc(Br)cc3)[C@@H](C(=O)N3CCOC3=O)[C@@H]2C)c1	Cruzain noTriton 28.2µM
COc1ccc(OC)c(CNC(=O)Cn2ncc3c([nH]c4ccc(C)cc43)c2=O)c1	none
CC1CN(c2c(F)c(N)c3c(=O)c(C(=O)O)cn(C4CC4)c3c2F)CC(C)N1 (stereo not given)	none
CCOc1ccccc1C(=O)Nc1ccc(S(=O)(=O)N(Cc2ccccc2)c2ccccc2)cc1	none
CCCC(=O)Nc1sc(C)c(-c2ccc(OC)cc2)c1C#N	Cruzain noTriton 6.3µM
Cc1ccc(-c2nc(NC(=O)CSc3cc(C)c4ccccc4n3)ns2)cc1	Cruzain noTriton inconclusive
Cc1ccccc1Cc1c(C)nc2nc(SCC(=O)NCCc3ccc(Cl)cc3)nn2c1C	none
CC(C)CCN(Cc1ccco1)C(=O)c1cc2c(Cl)nc3ccccc3c2s1	none
CCC(=O)NC(NC(=S)Nc1ccc(S(N)(=O)=O)cc1)C(Cl)(Cl)Cl (stereo not given)	none
Cc1c(/C=C(\C#N)C(=O)Nc2cccc(Cl)c2)c2ccccc2n1Cc1ccccc1Cl	Cruzain noTriton 1.6µM
COP(=O)(OC)c1nc(-c2cccc3ccccc23)oc1N1CCOCC1	none
NC(Cc1cc(I)c(Oc2ccc(O)c(I)c2)c(I)c1)C(=O)O (stereo not given)	none
CC1CCCN(c2ccc(C(=O)OCn3nnc4ccccc4c3=O)cc2[N+](=O)[O-])C1 (stereo not given)	Cruzain noTriton inconclusive
O=C(CSc1nc2ccccc2s1)N1c2ccccc2Sc2ccc(C(F)(F)F)cc21	Cruzain noTriton 10µM
CCOc1cc(/C=N/NC(N)=O)cc(Br)c1OCc1ccccc1	none
CC(C)=CCSc1nnc([C@@H](N)Cc2c[nH]c3ccccc23)o1	none
CCOc1ccc(-c2cc3nc(C4CCN(C(=O)OC(C)(C)C)CC4)c(C(=O)Nc4c(C)cccc4C)cn3n2)cc1	none
O=C(N/N=C/c1cccnc1)/C(=C\c1cccs1)NC(=O)c1ccccc1	none
Cc1ccc(S(=O)(=O)c2c(Nc3ccc(C)c(C)c3)sc(C(=O)c3ccc4c(c3)OCO4)c2N)cc1	Cruzain noTriton 2.51µM
O=C(c1cccc(N2C(=O)C3CC=CCC3C2=O)c1)N1CCCCCC1 (stereo not given)	none
CCOC(=O)c1c(C)[nH]c(C(=O)CSc2nnc(Nc3ccccc3F)s2)c1C	Cruzain noTriton 12.6µM
O=C(NCCCc1nc2ccccc2n1Cc1ccc(F)cc1)C1CCCCC1	none
CC1(C)C[C@](C)(C(=O)c2ccccc2)C=C1c1ccccc1	none
COc1ccc(N(C(=O)/C=C\C(=O)Nc2ccc(C)cc2)C(C(=O)NCc2ccco2)c2ccc(C)cc2)cc1 (stereo not given)	none
Cc1cc(C)c2oc(C(=O)Nc3c(C(=O)c4ccc(F)cc4)oc4ccccc34)cc(=O)c2c1	Cruzain noTriton inconclusive
